Experimental findings from PubChem BioAssay (NCATS) are described below.

Results filed as inconclusive are left out. Where a call stands in place of a potency, no number is given. Calls of active or inactive are those of the source. Calls come from the whole dose curve; as a rule, active = well fitted inhibition curve with a large enough effect; inconclusive = small, poorly fitted or top-dose-only effect; inactive = no such curve, though single readings can be large or run the other way.
Potency is the fitted concentration of half-maximal effect.

This test can be described thus: Counterscreen for APE1 Inhibitors: Fluorescent Dye Displacement Validation Assay (AID 1707). To be noted: fluorescent dye displacement from DNA; series mostly up to 57.1 µM. The gist of the method: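 Thiazole Orange (250 nM) bound to 50 nM TAMRA-labelled dsDNA with tetrahydrofuran abasic site; displacement by DNA-binding compounds lowers fluorescence. Buffer 50 mM Tris-HCl pH 7.5, 50 mM NaCl, 2 mM MgCl2, 0.01% Tween-20; endpoint read at 480/540 nm.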
(In general: The purpose of a counterscreen is to sort out artefacts and off-target activity.)
With `CNC(=O)[C@H]1O[C@@H](n2cnc3c(NCc4cccc(I)c4)ncnc32)[C@H](O)[C@H]1O`, the Potency entry is “inactive”.
As to `CC(N)=NCCCC(N)C(=O)O` (centres undefined), the Potency result was “inactive”.
For `Cc1cn([C@H]2C[C@@H](N=[N+]=[N-])[C@@H](CO)O2)c(=O)[nH]c1=O`, the Potency entry was “inactive”.
As for `N.N.N.N.N.N.N.N.N.N.N.N.N.N.O.O.[Cl-].[Cl-].[Cl-].[Cl-].[Cl-].[Cl-].[Ru].[Ru].[Ru]`, the Potency is 20 µM (active).
In the case of `CN=C(N)NCCCC(N)C(=O)O` (centres undefined) it was “inactive”.
As to `COc1c2c(nc3ccccc13)OC(C(C)(O)CO)C2` (centres undefined), the Potency result is “inactive”.
The value for `CN1C2CC(OC(=O)C(CO)c3ccccc3)CC1C1OC12` (centres undefined) was “inactive”; that for `CC(C)C1NC(=O)[C@H](CCCCN)NC(=O)[C@@H](Cc2c[nH]c3ccccc23)NC(=O)[C@H](Cc2ccc(O)cc2)NC(=O)[C@H](C)N(C)C(=O)[C@H](Cc2ccccc2)NC1=O` (some centres undefined) was “inactive”.
Regarding `NCCC(=O)NCCc1cnc[nH]1`, the Potency entry was “inactive”.
With `O=C(Cc1ccc(Cl)c(Cl)c1)OCCN1CCCC1`, the Potency entry was “inactive”.
In the case of `Cc1ccccc1N1CCN(S(=O)(=O)C[C@]23CCC(CC2NC(=O)[C@@H](N)CCS(C)(=O)=O)C3(C)C)CC1` (some centres undefined) it was “inactive”; in that of `NC(=O)C1=CN(C2OC(COP(=O)(O)OP(=O)(O)OC[C@H]3O[C@@H](n4cnc5c(N)ncnc54)[C@H](OP(=O)(O)O)[C@H]3O)C(O)C2O)C=CC1` (some centres undefined), “inactive”; in that of `CC(=O)[C@@]1(O)CC[C@H]2C3CCC4=CC(=O)CC[C@]4(C)C3CC[C@@]21C` (some centres undefined), “inactive”.
Take `OC[C@H]1O[C@@H](n2cnc3c(NCCc4ccccc4)ncnc32)[C@H](O)[C@H]1O`: the Potency entry was “inactive”.
